# ALDH1A1 inh: blocks purified human ALDH1A1 activity. P00352. Purified ALDH1A1, NADH fluorescence, propionaldehyde substrate. Potency, µM (titrated, usually from 75.3 µM), hits mostly inhibitors. 7.3% of 220,000 active. AID 1030
# Target sequence (P00352 whole entry, looked up): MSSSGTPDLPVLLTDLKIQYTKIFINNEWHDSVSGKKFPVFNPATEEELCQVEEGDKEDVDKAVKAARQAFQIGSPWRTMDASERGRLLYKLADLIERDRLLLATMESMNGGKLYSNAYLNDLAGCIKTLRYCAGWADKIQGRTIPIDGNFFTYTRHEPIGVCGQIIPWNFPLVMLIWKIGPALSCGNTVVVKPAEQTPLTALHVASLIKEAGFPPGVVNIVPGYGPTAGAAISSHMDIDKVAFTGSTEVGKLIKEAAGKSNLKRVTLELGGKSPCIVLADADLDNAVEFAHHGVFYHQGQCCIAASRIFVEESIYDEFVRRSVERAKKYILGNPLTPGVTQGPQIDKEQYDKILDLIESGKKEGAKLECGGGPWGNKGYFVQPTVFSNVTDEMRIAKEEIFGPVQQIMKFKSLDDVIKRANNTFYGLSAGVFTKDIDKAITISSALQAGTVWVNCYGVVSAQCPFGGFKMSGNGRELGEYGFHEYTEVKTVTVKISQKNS
# IMPase cell inh: membrane-permeable compound that blocks inositol monophosphatase; P97697; CHO-M1 cells, IP1 accumulation, HTRF TR-FRET ratio; inhibition (IP1 accumulation), % at 46.1 µM; 120,000 tested, under 10 active; AID 901; active = well fitted curve in the direction sought with a large enough effect in the signal ratio, not every such curve was filed as active; inconclusive = small, poorly fitted or top-dose-only effect, or a change in a side signal; inactive = no such curve, though single readings can be large or run the other way; the % refers to the signal ratio;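 note: cells stimulated with carbachol in lithium chloride buffer; higher means more IMPase inhibition seen as more IP1 and lower FRET ratio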
#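 CHO-M1 cells (CHO stably expressing M1 receptor), compound up to 46 uM final, stimulated with carbachol (50 uM as added) in buffer with 50mM LiCl, pH 7.4, 30 min at 37C. Cytosolic IP1 read by TR-FRET; AC50 from Hill fits.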
# PNC assembly inh: inhibitors of perinucleolar compartment assembly; PC3M PTB-GFP, PNC prevalence imaging, 16 h; hits give low values; activity change (PNC), negative = inhibition, % at 10 µM; 3.1% of 140,000 active; AID 2417;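 active = readout at or below -70, meaning at least 70% loss of cells showing the perinucleolar compartment, a nuclear body marking cancer cells; inconclusive = readout between -30 and a set limit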
#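 Compounds are pinned in duplicate onto adhered PC3M cells stably expressing GFP-tagged PTB and incubated 16 h at 37 C. Cells are then fixed, nuclei stained with Hoechst, and PNC-positive cells counted.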
# KinaseGlo FLuc: counter-screen: inhibitors of Kinase-Glo firefly luciferase; Kinase-Glo luciferase, ATP luminescence, 8 min; AID 1379; Potency, µM (doses to about 38.3 µM), usual class: inhibitors; 0.28% of 200,000 active; active = well fitted inhibition curve with a large enough effect; inconclusive = small, poorly fitted or top-dose-only effect; note: nearly all actives have a fitted effect of over 60% in size
#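 Compounds were added to a substrate mix at pH 7.2 (50 mM imidazole, 10 uM ATP, within the enzyme's linear range), followed by Kinase-Glo detection reagent; luminescence was measured after 8 minutes at ambient temperature.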
# HPGD block: inhibitors of human 15-hydroxyprostaglandin dehydrogenase (HPGD); purified HPGD, NADH fluorescence kinetic, PGE2 substrate; Potency, µM, usual class: inhibitors; 4.3% of 150,000 active; AID 894
# Target sequence (P15428 whole entry, looked up): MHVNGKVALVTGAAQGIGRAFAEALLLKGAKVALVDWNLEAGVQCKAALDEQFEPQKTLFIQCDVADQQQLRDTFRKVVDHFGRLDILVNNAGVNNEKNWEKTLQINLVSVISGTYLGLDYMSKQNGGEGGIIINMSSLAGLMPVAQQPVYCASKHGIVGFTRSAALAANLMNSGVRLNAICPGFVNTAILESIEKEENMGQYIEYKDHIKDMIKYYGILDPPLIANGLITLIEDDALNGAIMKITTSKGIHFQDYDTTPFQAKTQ
#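 20 nM HPGD preincubated 15 min at room temperature with compound in 50 mM Tris-HCl pH 8, 0.01% Tween 20. Started with 1 mM NAD+ and 30 uM prostaglandin E2; NADH fluorescence (360/450 nm) read 5 times over 30-s intervals, last minus first.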
# LMNA splice mod: changes lamin A minigene splicing in HeLa cells; 0.01% of 200,000 active; AID 1487; HeLa LMNA splicing GFP/RFP minigene ratio, 48 h; Potency, µM (titrated, usually from 46.1 µM), usual class: inhibitors; active = well fitted inhibition curve with a large enough effect in the signal ratio, with a control signal flat, not every such curve was filed as active; inconclusive = small, poorly fitted or top-dose-only effect, or effect the other way, or a change in a side signal; the % refers to the signal ratio
#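 S3 HeLa stable clones carrying a lamin A-EGFP splicing minigene plus DsRed2 were seeded at 600 cells/well in Opti-MEM with 2% FBS, pin-dosed and incubated 48 h at 37°C. Acumen cytometry (488 nm) gave the GFP/RFP total-intensity ratio.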
# A number is an active result; - = inactive; ? = inconclusive; . = no result given; [ ] = remark or other dose. Only some compounds are listed: those with a hit (about 10% of all), similar ones and a draw of the others. Unless noted, calls come from the whole dose curve; as a rule, active = well fitted inhibition curve with a large enough effect (not every such curve was filed as active); inconclusive = small, poorly fitted or top-dose-only effect, or another doubt; inactive = no such curve, though single readings can be large or run the other way.
SMILES,ALDH1A1 inh,IMPase cell inh,PNC assembly inh,KinaseGlo FLuc,HPGD block,LMNA splice mod
Cc1cccc(NC(c2ccc(O)cc2)c2ccc3ccc(C)nc3c2O)n1 (stereo not given),7.9µM,-,-,-,18µM,?
CC1CC(C)CN(C(=O)c2ccc(NC(=O)c3ccc(=O)[nH]c3)cc2)C1 (stereo not given),-,.,-,-,7.94µM,-
Cc1nn(Cc2c(Cl)cccc2Cl)c(C)c1NC(=O)CCCn1nc(C)c([N+](=O)[O-])c1C,3.5µM,.,-,-,-,-
COc1ccc(/C=C/C(=O)c2ccccc2)cc1Cn1nnc2ccccc21,?,-,-,-,16µM,?
C[C@H](NC(=O)c1nc[nH]c1C(=O)NC(c1ccccc1)c1ccccc1)C(=O)OC(C)(C)C,2µM,.,.,.,.,.
CN1CCc2ccccc2[C@@H]1Cc1ccccc1NC(=O)c1sc2ccccc2c1Cl,-[13.5 µM],.,.,-[7.66 µM],-,.
CN1CCN(C(=S)NC(=O)c2ccc(Cl)cc2)CC1,17.8µM,.,.,-,.,-
CC(=O)N1CCN(c2ccc(NC(=S)NC(=O)COc3ccc(C(C)(C)C)cc3)cc2)CC1,18.9µM,.,-,-,-,?
COc1ncc2nc(-c3ccccc3)c(=O)n(C3CC3)c2n1,?,.,.,.,.,-
COc1ccc(N=C2SC(CC(=O)Nc3ccccc3)C(=O)N2CCc2ccccn2)cc1 (stereo not given),-,.,-,-,-,-
C=CCC(O)CC1C2C(CC(O)CC=C)C3C1C3C2OC(C)(C)C (stereo not given),-[13.5 µM],.,.,.,.,.
COC(=O)c1ccccc1NC(=O)C1CCCN(S(=O)(=O)c2ccc(F)cc2)C1 (stereo not given),-,-,-89.1,-,-,?
Cc1ccc(CNC(=O)c2ccc(CS(=O)(=O)Cc3ccc(F)cc3)o2)cc1,.,.,.,.,.,-
COC(C)(C)CCCC(C)C/C=C/C(C)=C/C(=O)O (stereo not given),-,.,.,-,-,.
Cn1c(-c2sccc2OCc2ccc(Cl)cc2Cl)n[nH]c1=S,31.6µM,.,.,-,.,-
COc1ccc(-n2c(=O)c(-c3cccs3)nc3cnc(N(C)C)nc32)cc1,?,.,.,.,.,-
COc1ccc(C2C(C(C)=O)=C(Nc3ccccc3)CC(C)(O)C2C(C)=O)cc1OC (stereo not given),?,-,-119,-,-,-
CN(C)C(=O)c1ccc(-c2ccc3ncnc(N4CCC(C(=O)O)CC4)c3c2)cc1,?,.,.,.,.,-
CC1CCN(c2nnc(-n3cccc3CNc3cccc(F)c3)s2)CC1,.,.,.,.,.,-
Cc1ccc(/C=C2\CCC3=C2OC(N)=C(C#N)C3c2ccc(C)cc2)cc1 (stereo not given),?,-,?,-,-,-
CCOc1ccccc1NC(=O)CSc1ccc2nc(-c3ccccc3)cn2n1,.,.,.,.,.,-
COc1cc(NS(=O)(=O)c2ccc(NC(=O)c3ccc(Cl)cc3Cl)cc2)nc(OC)n1,.,-,.,.,.,.
c1ccc(CNc2nc(-c3ccoc3)nc3ccccc23)cc1,31.6µM,.,.,.,.,?
COc1ccc(-n2nc3cc(C)c(NC(=O)COc4cccc(C)c4)cc3n2)cc1,.,-,.,.,.,.
CCCCN(c1ccccc1)S(=O)(=O)c1ccc2c(c1)CCN2C(=O)CCC(=O)O,-,-,-83,-,-,-
SMILES,ALDH1A1 inh,IMPase cell inh,PNC assembly inh,KinaseGlo FLuc,HPGD block,LMNA splice mod
N#C/C(=C\c1ccc([N+](=O)[O-])cc1)c1nc(C2CC2)cs1,-,.,-,-,-,-
CC(C)(C)OC(=O)N1CCC(c2c(C(=O)NCCN3CCCC3)cnn2-c2ccc(Cl)cc2)CC1,.,.,.,.,.,-
C=CCN1C(=O)C2C3C=CC(C2C1=O)C1C2C(=O)N(CC=C)C(=O)C2C31 (stereo not given),0.71µM,.,.,-,.,.
CCOC(=O)c1c(N)sc2c1CCCC2,20µM,-,?,-,?,-
COc1ccc(Cl)cc1NC(=S)NCc1ccco1,-,-,-,-,13µM,-
O=c1[nH]c(-c2ccco2)nc2sc3c(c12)CCCC3,?,.,-116,-,?,-
CC1(C)CC(=O)C(Sc2ccccc2[N+](=O)[O-])=C(O)C1,7.1µM,.,-83,-,?,?
N#CC1=C(N)OC2=C(CCc3ccccc32)C1c1ccccc1 (stereo not given),?,.,-83,-,-,?
Cc1ccc(Cn2ncc(Cl)c(Cl)c2=O)cc1,25.1µM,.,-104.6,-,-,-
O=C(CSc1nnnn1-c1cccc2c1CCCC2)N1CCCC1,14µM,-,-,-,-,-
c1cncc(-c2cc(-c3cc(-c4cccnc4)n[nH]3)[nH]n2)c1,-[13.5 µM],.,.,-[7.66 µM],-,.
Cc1cccc(C)c1Nc1c(-c2ccc(Cl)s2)nc2ncccn12,.,-,.,.,.,.
CN(C)C(=O)c1ccc(-c2nccc(NCc3cccnc3)n2)cc1,-,.,.,-,14.1µM,-
Cc1ccccc1-c1nnc(SCc2ccccc2)o1,-,?,?,-,22µM,-
CN=C1S/C(=C\c2ccc(N3CCOCC3)cc2C)C(=O)N1C,-,.,-,-,-,-
O=C(NCC1CCCO1)c1cccc(Br)c1 (stereo not given),-,-,-,-,25µM,-
CC(=O)c1cc(F)c(N2CCN(C(=O)COc3ccc(F)cc3)CC2)cc1C,?,-,-100,-,-,?
COc1ccc(C2C=C(c3ccc(F)cc3)NC(=S)N2)cc1OC (stereo not given),?,.,.,-,.,?
CCOC(=O)c1cnc(SCc2cccc(C)c2)nc1N,25.1µM,-,?,-,?,?
CC(=O)n1cc(C(C[N+](=O)[O-])SCCN)c2ccccc21 (stereo not given),-,-,-,-,25.1µM,-
O=c1cc(O)c2c(=O)n(C3CCCCC3)c3ccccc3c2o1,-,-,-,-,-,-
CCC(CC)C(=O)Nc1cccc(/C(C)=N/NC(=O)c2ccccc2Cl)c1,12.6µM,-,-,-,-,-
CCOC(=O)N1CCN(C(=O)c2ccc3c(=O)n(CCc4ccccc4)c(=S)[nH]c3c2)CC1,-,-,-,-,-,-
Cn1c(Cl)nc2ccccc21,-,-,-,-,-,-
CCCCc1c(C)nc(N)[nH]c1=O,-,?,-,-,-,-
SMILES,ALDH1A1 inh,IMPase cell inh,PNC assembly inh,KinaseGlo FLuc,HPGD block,LMNA splice mod
Cc1ccc(-c2cc(-c3n[nH]c(=S)n3C)c3ccccc3n2)cc1,?,.,.,-,.,.
CCN(C(=O)Cn1cnc2c1c(=O)n(C)c(=O)n2C)c1ccccc1C,.,-,.,.,.,.
CN=C1S/C(=C\c2cc(C)n(-c3ccccc3F)c2C)C(=O)N1C,18µM,-,-,-,22µM,?
Cn1c(SCC(=O)N/N=C/C=C/c2ccco2)nc2ccccc21,14µM,.,?,-,-,-
CC(=O)Nc1ccc2nc(SCC(=O)Nc3ccc(N4CCOCC4)c(Cl)c3)sc2c1,?,-,-,-,-,-[0.0737 µM]
OC[C@@H]1O[C@@H](n2cnc3c(N[C@@H]4C[C@@H]5CC[C@H]4C5)ncnc32)[C@@H](O)[C@H]1O,.,-,.,.,.,.
CCCc1nn2c(=O)cc(COC(=O)c3ccc(NC(=O)COc4ccccc4F)cc3)nc2s1,.,.,.,.,.,-
O=c1[nH]c(S)nc2sc3c(c12)CCCC3,4.5µM,.,.,-,.,.
c1cn(C23CC4CC(CC(C4)C2)C3)cn1,-,-,?,-,-,-
Cc1ccccc1NC(=S)NC(NC(=O)c1ccco1)C(Cl)(Cl)Cl (stereo not given),9.5µM,.,-120,-,-,?
